From ChEMBL document CHEMBL1961873, “Compounds: GSK PKIS; Assays: Nanosyn kinase panel” (2012)

Experiments:
[1] = target: Sphingosine kinase 1 (Homo sapiens) (UniProt Q9NYA1); conditions: at 1 µM;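 note: mean SPHK1 inhibition value reported from the GSK PKIS kinase panel screen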
[2] = target: T1, Sphingosine kinase 2 (Homo sapiens) (UniProt Q9NRA0); conditions: at 0.1 µM
T1 sequence (whole entry): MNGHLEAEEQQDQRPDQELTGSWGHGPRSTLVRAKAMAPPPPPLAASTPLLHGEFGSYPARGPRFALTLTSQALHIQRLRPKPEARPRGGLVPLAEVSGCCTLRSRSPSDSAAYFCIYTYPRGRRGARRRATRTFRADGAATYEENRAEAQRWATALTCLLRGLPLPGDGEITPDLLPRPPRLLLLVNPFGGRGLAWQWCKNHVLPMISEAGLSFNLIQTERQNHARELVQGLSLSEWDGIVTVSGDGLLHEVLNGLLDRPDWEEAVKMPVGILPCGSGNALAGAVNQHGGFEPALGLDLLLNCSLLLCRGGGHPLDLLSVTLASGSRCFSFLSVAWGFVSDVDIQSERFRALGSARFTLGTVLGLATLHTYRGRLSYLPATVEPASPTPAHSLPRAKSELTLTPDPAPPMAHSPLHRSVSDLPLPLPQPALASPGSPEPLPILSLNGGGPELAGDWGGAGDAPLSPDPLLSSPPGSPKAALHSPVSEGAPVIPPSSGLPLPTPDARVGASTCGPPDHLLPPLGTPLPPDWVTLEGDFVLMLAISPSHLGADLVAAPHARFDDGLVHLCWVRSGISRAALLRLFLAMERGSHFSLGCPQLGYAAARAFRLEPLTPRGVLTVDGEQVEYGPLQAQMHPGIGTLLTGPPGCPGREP

[3] = target: T1, Sphingosine kinase 2 (Homo sapiens); conditions: at 1 µM
[4] = target: Casein kinase II subunit alpha (Homo sapiens) (UniProt P68400); conditions: at 0.1 µM
Sequence of Casein kinase II subunit alpha (Homo sapiens) (P68400 whole entry, looked up): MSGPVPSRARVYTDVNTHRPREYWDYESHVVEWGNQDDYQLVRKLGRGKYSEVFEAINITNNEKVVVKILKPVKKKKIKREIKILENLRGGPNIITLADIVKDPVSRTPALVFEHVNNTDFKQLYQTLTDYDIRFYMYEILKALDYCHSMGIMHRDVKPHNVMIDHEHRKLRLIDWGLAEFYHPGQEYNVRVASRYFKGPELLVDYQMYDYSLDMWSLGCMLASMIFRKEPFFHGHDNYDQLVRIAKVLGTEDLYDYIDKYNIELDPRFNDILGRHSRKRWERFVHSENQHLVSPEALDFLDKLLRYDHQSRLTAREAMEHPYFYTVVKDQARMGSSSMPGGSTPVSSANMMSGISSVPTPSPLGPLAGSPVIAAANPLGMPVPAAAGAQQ

[5] = target: Casein kinase II subunit alpha (Homo sapiens) (UniProt P68400); conditions: at 1 µM
[6] = target: T2, Inhibitor of nuclear factor kappa-B kinase subunit alpha (Homo sapiens) (UniProt O15111); conditions: at 0.1 µM
T2 sequence (whole entry): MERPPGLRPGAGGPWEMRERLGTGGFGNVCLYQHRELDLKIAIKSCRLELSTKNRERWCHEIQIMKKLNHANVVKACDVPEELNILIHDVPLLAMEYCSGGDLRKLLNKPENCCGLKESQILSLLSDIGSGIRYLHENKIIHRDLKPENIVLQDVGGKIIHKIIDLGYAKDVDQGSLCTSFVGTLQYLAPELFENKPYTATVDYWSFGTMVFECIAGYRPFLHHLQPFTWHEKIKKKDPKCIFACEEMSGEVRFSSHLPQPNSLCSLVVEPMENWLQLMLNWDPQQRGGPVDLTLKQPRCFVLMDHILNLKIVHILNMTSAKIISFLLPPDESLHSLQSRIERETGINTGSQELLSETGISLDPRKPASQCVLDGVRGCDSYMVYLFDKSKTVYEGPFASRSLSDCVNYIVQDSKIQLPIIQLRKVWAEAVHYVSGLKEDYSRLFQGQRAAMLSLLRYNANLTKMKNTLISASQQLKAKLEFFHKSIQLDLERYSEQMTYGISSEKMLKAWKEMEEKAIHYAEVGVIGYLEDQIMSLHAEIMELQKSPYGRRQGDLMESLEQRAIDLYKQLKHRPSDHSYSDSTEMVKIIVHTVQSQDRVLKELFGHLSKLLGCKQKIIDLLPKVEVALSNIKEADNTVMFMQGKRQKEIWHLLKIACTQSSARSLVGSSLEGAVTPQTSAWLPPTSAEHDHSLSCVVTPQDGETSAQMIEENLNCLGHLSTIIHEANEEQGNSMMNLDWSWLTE

[7] = target: T2, Inhibitor of nuclear factor kappa-B kinase subunit alpha (Homo sapiens); conditions: at 1 µM
[8] = target: T3, Inhibitor of nuclear factor kappa-B kinase subunit beta (Homo sapiens) (UniProt O14920); conditions: at 0.1 µM
T3 sequence (whole entry): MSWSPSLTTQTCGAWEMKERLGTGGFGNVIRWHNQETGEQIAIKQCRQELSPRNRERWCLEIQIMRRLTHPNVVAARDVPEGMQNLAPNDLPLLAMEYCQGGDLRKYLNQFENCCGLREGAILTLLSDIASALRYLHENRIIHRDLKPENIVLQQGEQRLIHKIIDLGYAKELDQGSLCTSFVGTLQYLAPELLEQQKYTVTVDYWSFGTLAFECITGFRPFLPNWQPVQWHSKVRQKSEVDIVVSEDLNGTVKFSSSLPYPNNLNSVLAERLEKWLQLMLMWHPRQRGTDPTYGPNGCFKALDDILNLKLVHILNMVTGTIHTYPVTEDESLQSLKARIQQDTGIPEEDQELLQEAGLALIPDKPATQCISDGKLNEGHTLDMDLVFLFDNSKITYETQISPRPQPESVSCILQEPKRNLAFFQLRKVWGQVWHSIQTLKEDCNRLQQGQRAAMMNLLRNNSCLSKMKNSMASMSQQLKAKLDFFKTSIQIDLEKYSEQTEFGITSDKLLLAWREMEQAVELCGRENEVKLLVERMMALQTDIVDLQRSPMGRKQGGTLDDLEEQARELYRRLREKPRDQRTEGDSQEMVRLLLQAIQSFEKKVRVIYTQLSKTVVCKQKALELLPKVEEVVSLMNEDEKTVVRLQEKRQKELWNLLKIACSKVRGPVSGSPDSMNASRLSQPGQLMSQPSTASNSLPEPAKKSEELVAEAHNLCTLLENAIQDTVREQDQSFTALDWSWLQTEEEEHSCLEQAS

[9] = target: T3, Inhibitor of nuclear factor kappa-B kinase subunit beta (Homo sapiens); conditions: at 1 µM
[10] = target: T4, Inhibitor of nuclear factor kappa-B kinase subunit epsilon (Homo sapiens) (UniProt Q14164); conditions: at 0.1 µM
T4 sequence (whole entry): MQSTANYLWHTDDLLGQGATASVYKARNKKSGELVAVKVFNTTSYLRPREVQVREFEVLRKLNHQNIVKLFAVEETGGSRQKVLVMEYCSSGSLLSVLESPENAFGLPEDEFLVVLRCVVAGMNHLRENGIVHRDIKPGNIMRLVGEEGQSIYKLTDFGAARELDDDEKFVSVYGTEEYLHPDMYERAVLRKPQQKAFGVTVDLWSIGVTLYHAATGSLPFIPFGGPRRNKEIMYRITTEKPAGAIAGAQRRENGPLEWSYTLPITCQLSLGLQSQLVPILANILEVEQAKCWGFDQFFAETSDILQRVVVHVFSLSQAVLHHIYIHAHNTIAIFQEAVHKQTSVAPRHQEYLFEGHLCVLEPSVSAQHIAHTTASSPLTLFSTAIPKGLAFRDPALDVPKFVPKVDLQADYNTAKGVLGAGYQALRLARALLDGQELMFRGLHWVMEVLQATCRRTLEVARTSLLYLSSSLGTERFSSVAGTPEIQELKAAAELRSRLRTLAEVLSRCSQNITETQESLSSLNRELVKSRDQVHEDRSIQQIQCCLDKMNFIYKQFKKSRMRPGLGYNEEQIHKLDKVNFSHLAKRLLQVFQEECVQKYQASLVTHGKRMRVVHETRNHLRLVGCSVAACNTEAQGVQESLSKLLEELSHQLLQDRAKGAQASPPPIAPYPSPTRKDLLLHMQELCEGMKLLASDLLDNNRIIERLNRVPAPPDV

[11] = target: T4, Inhibitor of nuclear factor kappa-B kinase subunit epsilon (Homo sapiens); conditions: at 1 µM
[12] = target: T5, Serine/threonine-protein kinase Nek1 (Homo sapiens) (UniProt Q96PY6); conditions: at 0.1 µM
T5 sequence (whole entry): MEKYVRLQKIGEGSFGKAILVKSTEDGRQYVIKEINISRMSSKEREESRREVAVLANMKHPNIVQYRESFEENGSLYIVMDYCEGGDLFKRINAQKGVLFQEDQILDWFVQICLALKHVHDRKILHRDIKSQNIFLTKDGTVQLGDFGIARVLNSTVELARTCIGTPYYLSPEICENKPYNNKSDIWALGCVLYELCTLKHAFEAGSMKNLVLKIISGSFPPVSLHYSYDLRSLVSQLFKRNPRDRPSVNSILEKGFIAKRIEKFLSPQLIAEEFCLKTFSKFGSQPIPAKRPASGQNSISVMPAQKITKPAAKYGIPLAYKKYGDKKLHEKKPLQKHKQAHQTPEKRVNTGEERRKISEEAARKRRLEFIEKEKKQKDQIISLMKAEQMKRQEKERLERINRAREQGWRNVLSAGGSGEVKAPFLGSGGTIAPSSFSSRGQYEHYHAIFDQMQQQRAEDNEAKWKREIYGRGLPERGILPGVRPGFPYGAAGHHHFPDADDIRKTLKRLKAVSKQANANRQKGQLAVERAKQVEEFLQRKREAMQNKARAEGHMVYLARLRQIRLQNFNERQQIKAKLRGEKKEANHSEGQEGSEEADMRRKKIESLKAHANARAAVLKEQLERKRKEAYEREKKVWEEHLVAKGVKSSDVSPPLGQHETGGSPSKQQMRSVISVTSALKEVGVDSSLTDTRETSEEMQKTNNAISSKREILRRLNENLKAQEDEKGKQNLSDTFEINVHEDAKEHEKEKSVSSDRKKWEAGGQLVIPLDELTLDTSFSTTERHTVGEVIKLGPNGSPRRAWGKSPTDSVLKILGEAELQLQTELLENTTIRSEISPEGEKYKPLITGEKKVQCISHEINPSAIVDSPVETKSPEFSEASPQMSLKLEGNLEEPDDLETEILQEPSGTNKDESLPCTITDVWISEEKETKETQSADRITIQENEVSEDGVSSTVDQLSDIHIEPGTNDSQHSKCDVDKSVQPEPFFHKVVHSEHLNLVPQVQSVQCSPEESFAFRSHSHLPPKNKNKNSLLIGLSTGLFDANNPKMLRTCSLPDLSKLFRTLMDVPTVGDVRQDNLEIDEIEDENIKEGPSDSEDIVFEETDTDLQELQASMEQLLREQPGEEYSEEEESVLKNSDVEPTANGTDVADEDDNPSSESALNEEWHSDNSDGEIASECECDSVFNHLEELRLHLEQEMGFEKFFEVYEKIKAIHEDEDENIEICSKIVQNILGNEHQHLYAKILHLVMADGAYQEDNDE

[13] = target: T5, Serine/threonine-protein kinase Nek1 (Homo sapiens); conditions: at 1 µM
[14] = target: T6, Serine/threonine-protein kinase Nek2 (Homo sapiens) (UniProt P51955); conditions: at 0.1 µM
T6 sequence (whole entry): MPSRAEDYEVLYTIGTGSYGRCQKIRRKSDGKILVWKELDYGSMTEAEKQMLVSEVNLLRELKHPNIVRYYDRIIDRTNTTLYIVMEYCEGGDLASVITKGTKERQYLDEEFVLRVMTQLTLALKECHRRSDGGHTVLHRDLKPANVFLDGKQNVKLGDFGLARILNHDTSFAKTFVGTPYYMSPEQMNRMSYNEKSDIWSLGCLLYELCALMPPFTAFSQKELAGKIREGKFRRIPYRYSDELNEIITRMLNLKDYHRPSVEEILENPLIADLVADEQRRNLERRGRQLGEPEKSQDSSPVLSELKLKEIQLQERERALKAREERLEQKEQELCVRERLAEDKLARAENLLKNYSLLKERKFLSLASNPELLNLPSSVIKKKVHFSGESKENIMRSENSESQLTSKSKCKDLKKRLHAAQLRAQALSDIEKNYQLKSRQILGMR

[15] = target: T6, Serine/threonine-protein kinase Nek2 (Homo sapiens); conditions: at 1 µM
[16] = target: Serine/threonine-protein kinase Nek6 (Homo sapiens) (UniProt Q9HC98); conditions: at 0.1 µM
Sequence of Serine/threonine-protein kinase Nek6 (Homo sapiens) (Q9HC98 whole entry): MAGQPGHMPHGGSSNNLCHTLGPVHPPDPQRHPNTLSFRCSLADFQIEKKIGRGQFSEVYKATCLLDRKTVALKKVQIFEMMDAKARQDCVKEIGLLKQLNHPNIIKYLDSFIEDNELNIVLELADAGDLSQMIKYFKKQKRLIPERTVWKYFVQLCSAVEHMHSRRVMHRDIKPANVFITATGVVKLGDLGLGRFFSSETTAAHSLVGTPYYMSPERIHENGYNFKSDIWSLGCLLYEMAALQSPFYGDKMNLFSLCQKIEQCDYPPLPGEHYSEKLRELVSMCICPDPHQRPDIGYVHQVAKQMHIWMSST

[17] = target: Serine/threonine-protein kinase Nek6 (Homo sapiens) (UniProt Q9HC98); conditions: at 1 µM
[18] = target: Serine/threonine-protein kinase Nek7 (Homo sapiens) (UniProt Q8TDX7); conditions: at 0.1 µM
Sequence of Serine/threonine-protein kinase Nek7 (Homo sapiens) (Q8TDX7 whole entry, looked up): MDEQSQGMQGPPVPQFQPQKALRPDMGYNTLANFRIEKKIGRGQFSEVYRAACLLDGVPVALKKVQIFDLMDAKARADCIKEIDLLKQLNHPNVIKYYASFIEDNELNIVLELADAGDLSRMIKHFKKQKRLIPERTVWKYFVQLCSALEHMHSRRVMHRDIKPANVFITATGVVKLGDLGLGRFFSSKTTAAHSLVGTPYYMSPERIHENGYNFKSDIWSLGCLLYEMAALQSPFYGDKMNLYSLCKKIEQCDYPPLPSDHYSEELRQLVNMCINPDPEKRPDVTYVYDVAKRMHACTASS

[19] = target: Serine/threonine-protein kinase Nek7 (Homo sapiens) (UniProt Q8TDX7); conditions: at 1 µM
[20] = target: T7, Serine/threonine-protein kinase Nek9 (Homo sapiens) (UniProt Q8TD19); conditions: at 0.1 µM;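 note: reported value is the mean percent inhibition of NEK9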
T7 sequence (whole entry): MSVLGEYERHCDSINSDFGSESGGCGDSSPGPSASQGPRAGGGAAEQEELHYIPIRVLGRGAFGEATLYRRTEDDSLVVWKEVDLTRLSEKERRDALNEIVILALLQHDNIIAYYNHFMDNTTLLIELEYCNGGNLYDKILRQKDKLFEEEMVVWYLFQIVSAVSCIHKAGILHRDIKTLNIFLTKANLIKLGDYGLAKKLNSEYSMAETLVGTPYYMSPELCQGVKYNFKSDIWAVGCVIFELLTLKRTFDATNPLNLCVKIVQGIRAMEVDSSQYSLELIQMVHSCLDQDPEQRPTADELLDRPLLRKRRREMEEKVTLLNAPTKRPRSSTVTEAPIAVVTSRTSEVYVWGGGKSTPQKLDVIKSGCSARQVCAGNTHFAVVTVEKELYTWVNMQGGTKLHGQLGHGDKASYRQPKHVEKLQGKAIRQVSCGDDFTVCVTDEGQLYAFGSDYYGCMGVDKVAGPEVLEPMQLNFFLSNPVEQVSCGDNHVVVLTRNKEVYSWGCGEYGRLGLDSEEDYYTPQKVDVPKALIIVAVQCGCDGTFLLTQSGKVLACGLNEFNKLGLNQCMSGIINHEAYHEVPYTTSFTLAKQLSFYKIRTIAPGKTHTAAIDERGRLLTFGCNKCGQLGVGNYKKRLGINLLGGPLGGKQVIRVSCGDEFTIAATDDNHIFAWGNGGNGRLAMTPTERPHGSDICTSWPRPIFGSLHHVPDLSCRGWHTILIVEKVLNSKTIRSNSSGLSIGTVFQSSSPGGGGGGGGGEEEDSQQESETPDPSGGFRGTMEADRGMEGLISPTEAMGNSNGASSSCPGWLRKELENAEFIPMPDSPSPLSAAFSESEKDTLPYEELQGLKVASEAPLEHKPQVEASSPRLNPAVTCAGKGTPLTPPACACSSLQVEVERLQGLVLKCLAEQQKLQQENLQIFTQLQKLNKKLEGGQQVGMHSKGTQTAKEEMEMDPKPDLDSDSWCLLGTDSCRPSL

Sequence of Sphingosine kinase 1 (Homo sapiens) (Q9NYA1 whole entry): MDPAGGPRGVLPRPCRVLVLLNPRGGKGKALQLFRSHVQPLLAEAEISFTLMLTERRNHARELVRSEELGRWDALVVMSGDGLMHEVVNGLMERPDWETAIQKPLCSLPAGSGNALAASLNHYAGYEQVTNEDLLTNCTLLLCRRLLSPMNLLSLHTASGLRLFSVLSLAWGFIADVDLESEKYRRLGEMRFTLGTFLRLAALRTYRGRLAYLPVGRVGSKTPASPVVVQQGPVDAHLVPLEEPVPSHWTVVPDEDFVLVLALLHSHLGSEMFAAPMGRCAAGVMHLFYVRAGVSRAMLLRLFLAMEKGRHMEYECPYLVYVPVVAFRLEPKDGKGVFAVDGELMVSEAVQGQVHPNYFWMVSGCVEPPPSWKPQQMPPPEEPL

## CCCN1CCC(Oc2cc(Nc3nc(Nc4cccc(F)c4C(N)=O)c4cc[nH]c4n3)c(OC)cc2Cl)CC1
[1]
  inhibition: 0.63%
[2]
  inhibition: -0.36%
[3]
  inhibition: 0.09%
[4]
  inhibition: 0.96%
[5]
  inhibition: 7.7%
[6]
  inhibition: -0.06%
[7]
  inhibition: -9.18%
[8]
  inhibition: -1.77%
[9]
  inhibition: -4.88%
[10]
  inhibition: -2.26%
[11]
  inhibition: -1.68%
[12]
  inhibition: 0.59%
[13]
  inhibition: 0.62%
[14]
  inhibition: -0.38%
[15]
  inhibition: 1.09%
[16]
  inhibition: 0.14%
[17]
  inhibition: -2.04%
[18]
  inhibition: -8.48%
[19]
  inhibition: 1.7%
[20]
  inhibition: -0.6%
